In PubChem BioAssay:
Activity calls are given as the source filed them.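 Rule for the calls, unless noted: active = fluorescence slope after compound addition differing from the mean of all screened samples at 99.7% confidence, in either direction; inactive = the rest.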

Legend:
[1] = inhibitors of TNFa-induced NFkB p65 translocation, primary screen, imaging, HUVEC, MLSMR starter and 10KST1 sets (AID 438;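 active = inhibition above 20% together with a positive visual image hit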;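 note: compound added about 3h40 before a 20 min TNFalpha stimulation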;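 for inhibition: signal is the nuclear over cytoplasmic p65 intensity ratio per well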); conditions: HUVEC TNFa-induced p65 nuclear translocation; cell count: measured here: nuclei count (cytotoxicity indicator), at 2.08 µM; inhibition: at 2 µM, stronger effect = higher value, 0% TNFa-plus-vehicle, 100% no-TNFa wells
[2] = inhibitors of mutant huntingtin aggregation, primary screen, imaging, exon1htt(103Q)mCFP cells, high-content imaging (AID 483;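 active = visual image review flags a hit and inhibition of aggregation exceeds 20%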;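 note: compound exposure lasted 3 days before fixation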;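 for nuclei count: percent of the per-plate median nuclei count of sample wells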); conditions: exon1htt(103Q)mCFP cell line, aggregate imaging, at 2 µM; inhibition of aggregation: stronger effect = higher value; nuclei count: measured here: cell count, toxicity
[3] = inhibitors of E-selectin induction by TNFa, primary screen, imaging, HUVEC, immunofluorescence, MLSMR starter and 10KST1 sets (AID 487;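 active = visually confirmed hit in the image check and inhibition above 20%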;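 for inhibition: signal is fraction of cell area covered by stained E-selectin grains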;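 for nuclei count: 100% = median nuclei count of all wells on the same plate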); conditions: HUVEC TNFalpha-induced E-selectin immunofluorescence imaging, at 2 µM; inhibition: stronger effect = higher value; nuclei count: measured here: cell number, toxicity
[4] = biological target: Voltage-gated potassium channel subunit beta-2 (Rattus norvegicus) (UniProt P62483); experiment: KvBeta enzyme negative modulators, primary screen, biochemical, NADPH fluorescence (AID 622;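 active = fluorescence slope higher than the sample average by over 3 SD, cut at about -0.22 in these data, passing the limit was not always enough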;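 note: slope of raw intensity against log time taken from 70 to 1610 s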); conditions: recombinant KvBeta, 4-cyanobenzaldehyde reduction, at 10 µM, stronger effect = higher value
[5] = biological target: Voltage-gated potassium channel subunit beta-2 (Rattus norvegicus) (UniProt P62483); experiment: KvBeta positive modulators, primary screen, biochemical, NADPH fluorescence (AID 623;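 active = NADPH fluorescence slope more negative than the mean of all samples by about 3 SD, 99.7% confidence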;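 note: fluorescence intensity change per second fitted from 20 to 320 s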); conditions: Recombinant KvBeta, NADPH fluorescence decrease slope, 10 min; at 10 µM; stronger effect = lower value
[6] = biological target: Alpha-2C adrenergic receptor (Homo sapiens) (UniProt P18825); experiment: modulators of alpha2C/GIRK thallium flux, primary screen, cell-based, HEK293 alpha2C/GIRK1/2 (AID 624); conditions: thallium flux BTC fluorescence, at 10 µM, actives lie on both sides;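 note: slope of fluorescence ratio to pre-addition baseline per second over 15 to 24 s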
[7] = inhibitors of Sendai virus-induced IRF3 signaling, primary screen, TLR/RLR signaling modifier project, cell-based, Sendai virus stimulus, luciferase, 10K MLSCN set (AID 602276;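 active = inhibition at or above 50% at 10 µM; inactive = inhibition below 50%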;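 note: firefly luciferase from ISG56 promoter only with Renilla not read in this screen; 0% = Sendai virus plus DMSO and 100% = medium plus DMSO without virus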); conditions: HEK293 RL24 IRF3 luciferase reporter, at 10 µM, stronger effect = higher value
[8] = inhibitors of poly I:C-induced TLR3 signaling, primary screen, cell-based, poly I:C stimulus, luciferase, 10K MLSCN set (AID 602277;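 active = inhibition of the reporter signal at or above 50%; inactive = inhibition below 50%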); conditions: HEK293-TLR3 RL24 IRF3 luciferase reporter, at 10 µM, stronger effect = higher value

Chain of Alpha-2C adrenergic receptor (Homo sapiens) (P18825 whole entry, looked up): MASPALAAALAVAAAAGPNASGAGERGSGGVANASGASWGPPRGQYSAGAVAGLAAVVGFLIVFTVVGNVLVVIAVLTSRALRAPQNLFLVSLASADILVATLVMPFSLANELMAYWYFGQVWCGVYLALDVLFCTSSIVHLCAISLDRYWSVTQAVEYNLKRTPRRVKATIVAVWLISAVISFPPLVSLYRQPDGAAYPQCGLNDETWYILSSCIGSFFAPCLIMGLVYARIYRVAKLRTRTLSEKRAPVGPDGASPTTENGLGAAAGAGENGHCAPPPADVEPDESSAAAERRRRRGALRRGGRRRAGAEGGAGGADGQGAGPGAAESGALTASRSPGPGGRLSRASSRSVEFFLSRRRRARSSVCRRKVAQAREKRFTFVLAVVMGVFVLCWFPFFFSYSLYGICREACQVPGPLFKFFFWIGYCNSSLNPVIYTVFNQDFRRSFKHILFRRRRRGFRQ
Chain of Voltage-gated potassium channel subunit beta-2 (Rattus norvegicus) (P62483 whole entry, looked up): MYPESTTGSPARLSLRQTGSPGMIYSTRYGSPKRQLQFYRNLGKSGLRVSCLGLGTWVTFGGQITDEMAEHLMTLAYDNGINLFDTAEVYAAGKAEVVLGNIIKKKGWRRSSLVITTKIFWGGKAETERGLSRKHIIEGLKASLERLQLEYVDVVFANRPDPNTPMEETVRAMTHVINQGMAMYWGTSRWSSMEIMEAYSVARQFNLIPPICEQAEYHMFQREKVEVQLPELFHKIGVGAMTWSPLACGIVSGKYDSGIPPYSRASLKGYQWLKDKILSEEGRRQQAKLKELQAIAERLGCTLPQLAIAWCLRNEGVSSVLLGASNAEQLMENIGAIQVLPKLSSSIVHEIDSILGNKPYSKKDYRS

Compound | cell count [1] | inhibition [1] | inhibition of aggregation [2] | nuclei count [2] | inhibition [3] | nuclei count [3] | fluorescence slope [4] | NADPH fluorescence slope [5] | slope [6] | inhibition [7] | inhibition [8]
C=CC(O)(C#CCN(CC)CC)c1ccccc1 (stereo not drawn) | 740 | -36% (inactive) | -18.5% (inactive) | 107% | -53.6% (inactive) | 110% | -0.596 (inactive) | -5e-05 (inactive) | 0.0061 (inactive) | 4.67% (inactive) | 11.4% (inactive)
O=c1[nH]c(CN2CCN(Cc3ccccc3)CC2)nc2sc3c(c12)CCC3 | 406 | -0.4% (inactive) | -0.1% (inactive) | 109% | -73% (inactive) | 99.5% | -0.596 (inactive) | -3e-05 (inactive) | 0.00576 (inactive) | 3.63% (inactive) | 17.7% (inactive)
O=C(CCN1C(=O)C2C3C=CC(C3)C2C1=O)Nc1c(F)cc(F)cc1Br (stereo not drawn) | 827 | -6.6% (inactive) | 16.5% (inactive) | 95.3% | -21.9% (inactive) | 120% | -0.587 (inactive) | -6.8e-05 (inactive) | 0.00666 (inactive) | -0.108% (inactive) | 11.7% (inactive)
O=C(CSCc1cnn(-c2ccccc2)c1-n1cccc1)NCC1CCCO1 (stereo not drawn) | 587 | -10% (inactive) | -10.3% (inactive) | 101% | -1.9% (inactive) | 121% | -0.581 (inactive) | -4.7e-05 (inactive) | 0.00606 (inactive) | 2.57% (inactive) | 15.3% (inactive)
Cn1c(CCNC(=O)c2ccco2)nc2cc(NC(=O)C3CCCCC3)ccc21 | 359 | 0.5% (inactive) | 8.3% (inactive) | 91.1% | 42.2% (inactive) | 88.8% | -0.466 (inactive) | -0.000205 (inactive) | 0.00612 (inactive) | 6.27% (inactive) | 0.497% (inactive)
COc1ccc(N2Cc3ccccc3C2)cc1Cl | 579 | -12.3% (inactive) | -13.8% (inactive) | 84% | -2% (inactive) | 98.5% | -0.527 (inactive) | -2.4e-05 (inactive) | 0.00436 (inactive) | -31.1% (inactive) | -55.5% (inactive)
O=S(=O)(NC1CCCCC1NS(=O)(=O)c1ccc(F)cc1)c1ccc(F)cc1 (stereo not drawn) | 334 | 5.3% (inactive) | -1.8% (inactive) | 101% | 5.1% (inactive) | 112% | -0.503 (inactive) | -3.7e-06 (inactive) | 0.00507 (inactive) | 21.4% (inactive) | 26.6% (inactive)
COc1ccc(C(=O)Nc2ccc(C)cn2)c(OC)c1 | 283 | 14.7% (inactive) | -14.1% (inactive) | 79% | -3.2% (inactive) | 101% | -0.469 (inactive) | -3.9e-05 (inactive) | 0.00731 (inactive) | -3.57% (inactive) | 53.3% (active)
CCSc1nc2ccccc2n1CC(N)=O | 400 | 2.1% (inactive) | -4% (inactive) | 114% | -62.6% (inactive) | 113% | -0.449 (inactive) | -0.000317 (inactive) | 0.00599 (inactive) | 14.3% (inactive) | 20.8% (inactive)
COc1ccc(Cl)cc1S(=O)(=O)N1CCN(c2ccc(F)cc2)CC1 | 657 | -1.1% (inactive) | -29.1% (inactive) | 101% | 36.7% (inactive) | 137% | -0.319 (inactive) | -1.3e-05 (inactive) | 0.00495 (inactive) | 46.4% (inactive) | 0.0275% (inactive)
c1ccc(CC2CCN(c3nc4ccccc4n4nnnc34)CC2)cc1 | 373 | -13.8% (inactive) | -7.8% (inactive) | 102% | -63.7% (inactive) | 114% | -0.312 (inactive) | -3.7e-05 (inactive) | 0.00583 (inactive) | 7.26% (inactive) | 13.6% (inactive)
C=CCNC(=O)c1cccc(Br)c1 | 399 | 6.3% (inactive) | -3.3% (inactive) | 101% | -24.7% (inactive) | 115% | -0.448 (inactive) | 1.8e-05 (inactive) | 0.00497 (inactive) | -5.88% (inactive) | 7.57% (inactive)
COC(=O)c1[nH]c2ccc(F)cc2c1NS(=O)(=O)c1ccc(OC)cc1OC | 682 | -11% (inactive) | -3.2% (inactive) | 106% | -80.2% (inactive) | 152% | -0.598 (inactive) | -5.6e-05 (inactive) | 0.00552 (inactive) | 16.7% (inactive) | 45.4% (inactive)
COc1cc(C(=O)Nc2cccc(-c3nncn3C)c2)cc(OC)c1OC | 416 | 7.6% (inactive) | 22.2% (inactive) | 76.5% | -52.3% (inactive) | 102% | -0.303 (inactive) | -2.8e-05 (inactive) | 0.00614 (inactive) | 14.3% (inactive) | 14.5% (inactive)
O=C(Cn1nnc(-c2cc(Cl)ccc2-n2cnnn2)n1)N1CCCc2ccccc21 | 574 | -2.1% (inactive) | -3.1% (inactive) | 97.2% | -13.8% (inactive) | 105% | -0.425 (inactive) | -0.000127 (inactive) | 0.00585 (inactive) | 17.3% (inactive) | 23.2% (inactive)
CCOCCCNC(=O)CS(=O)(=O)Cc1nc(-c2cccc(OC)c2)oc1C | 558 | -43.9% (inactive) | 16% (inactive) | 65.2% | -6.1% (inactive) | 97.9% | -0.596 (inactive) | 4.7e-07 (inactive) | 0.00578 (inactive) | 12.4% (inactive) | 33.7% (inactive)
COc1ccc(-n2nnnc2SCC(=O)c2ccc(O)c(O)c2)cc1 | 344 | -6.5% (inactive) | 20.5% (inactive) | 91.8% | -74.4% (inactive) | 112% | -0.487 (inactive) | -0.000117 (inactive) | 0.00395 (inactive) | 13.7% (inactive) | 16.9% (inactive)
CN(C)C(=O)Cn1c(SCC(=O)NC2CCCCC2)nc2ccccc21 | 685 | -3.1% (inactive) | -19.2% (inactive) | 112% | -68.3% (inactive) | 146% | -0.41 (inactive) | 6.1e-06 (inactive) | 0.00698 (inactive) | 5.56% (inactive) | 31.7% (inactive)
O=C(C1CCN(S(=O)(=O)c2cccc3cccnc23)CC1)N1CCN(C2CCCCC2)CC1 | 412 | 10.7% (inactive) | 3.3% (inactive) | 69.2% | -22.1% (inactive) | 106% | -0.565 (inactive) | -1.6e-05 (inactive) | 0.00678 (inactive) | -4.22% (inactive) | 35.6% (inactive)
Cc1ccc(C2Nc3ccccc3-c3nc4ccccc4n32)o1 (stereo not drawn) | 741 | 6.8% (inactive) | 3.8% (inactive) | 88.4% | -26.5% (inactive) | 80.6% | -0.475 (inactive) | -2.2e-05 (inactive) | 0.00364 (inactive) | -46.2% (inactive) | -110% (inactive)
Cc1cc(C(=O)N2CCN(C/C=C/c3ccccc3)CC2)no1 | 242 | 8.7% (inactive) | -4.4% (inactive) | 101% | 11.3% (inactive) | 98.6% | -0.465 (inactive) | 1.9e-06 (inactive) | 0.0056 (inactive) | 13% (inactive) | 25.3% (inactive)
CC1CCN(C(=O)CCNS(=O)(=O)c2ccccc2)CC1 | 709 | 0.4% (inactive) | -20.3% (inactive) | 101% | -149% (inactive) | 142% | -0.605 (inactive) | -2.3e-07 (inactive) | 0.00564 (inactive) | -23.4% (inactive) | -31.3% (inactive)
O=C1c2ccccc2C(Nc2ccc(F)c(Cl)c2)N1Cc1ccco1 (stereo not drawn) | 778 | -11.6% (inactive) | -4.9% (inactive) | 110% | -37.8% (inactive) | 105% | -0.442 (inactive) | -5.5e-05 (inactive) | 0.0049 (inactive) | 5.4% (inactive) | 26.8% (inactive)
Cc1ccc(-n2c(Cn3cnc4ccccc43)nnc2SCC(=O)O)cc1 | 610 | -9.8% (inactive) | -19.4% (inactive) | 108% | -26.2% (inactive) | 110% | -0.437 (inactive) | 1.2e-06 (inactive) | 0.00571 (inactive) | 15.2% (inactive) | 21.8% (inactive)
O=C(NCc1cccs1)c1cc2c(s1)CCCC2 | 377 | -16.3% (inactive) | 5.1% (inactive) | 89.1% | -21.4% (inactive) | 126% | -0.479 (inactive) | 6e-05 (inactive) | 0.0052 (inactive) | -44.6% (inactive) | -105% (inactive)
CCCC(=O)N1CC(=O)Nc2ccc(C)cc2C1c1ccc(F)cc1 (stereo not drawn) | 698 | -9.1% (inactive) | 7.9% (inactive) | 103% | -21.3% (inactive) | 111% | -0.513 (inactive) | -3e-05 (inactive) | 0.00518 (inactive) | 3.95% (inactive) | 24.9% (inactive)
COC(=O)Cn1c(=O)c2c(nc(Br)n2CC(=O)OC)n(C)c1=O | 640 | 6.7% (inactive) | -0.4% (inactive) | 103% | 24.8% (inactive) | 101% | -0.406 (inactive) | -1.4e-05 (inactive) | 0.00483 (inactive) | 9.82% (inactive) | 7.4% (inactive)
Cn1c(C(=O)NCC2CCCO2)cc2c(=O)n(C)c3ccccc3c21 (stereo not drawn) | 658 | -5.5% (inactive) | -1.8% (inactive) | 115% | -71.5% (inactive) | 107% | -0.583 (inactive) | -3.1e-05 (inactive) | 0.00806 (inactive) | 7.53% (inactive) | 19% (inactive)
